Hsp90 block: tumor Hsp90 inhibitors, primary screen, cell lysate, fluorescence polarization, NCI-N417 lysate | Heat shock protein HSP 90-alpha (Homo sapiens), P07900 | Cy3B-geldanamycin FP displacement | inhibition, % at 30 µM | 64,000 compounds, 0.35% hits;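 active = inhibition above 50%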;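 note: 0% = tracer plus lysate wells and 100% = tracer alone without lysate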
ROCK2 blocker: inhibitors of human ROCK2 kinase, primary screen, biochemical, high-throughput, luminescence; purified ROCK2, Kinase-Glo ATP depletion luminescence; Rho-associated protein kinase 2 (Homo sapiens), O75116; 60,000 compounds, 0.35% hits; inhibition, % at 6 µM; AID 604, 2007;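 active = inhibition above the screen-wide mean inhibition plus 3 SD, cut at about 18% in these data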;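 note: plate controls were DMSO wells for no effect and Y-27632 control wells after no-enzyme background subtraction for full effect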
PKA kinase inh: inhibitors of human PKA kinase activity, primary screen, biochemical, ATP-depletion luminescence, Kemptide substrate; cAMP-dependent protein kinase catalytic subunit alpha (Homo sapiens), P17612; inhibition, % at 6 µM; 65,000 compounds, 0.1% hits; PKA Kemptide phosphorylation, Kinase-Glo ATP luminescence;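 active = inhibition above the screen-wide mean inhibition plus 3 SD, cut at about 21% in these data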
Cdc25B block: inhibitors of Cdc25B phosphatase catalytic domain, primary screen, biochemical, OMFP fluorescence | M-phase inducer phosphatase 2 (Homo sapiens), P30305 | recombinant Cdc25B, OMFP fluorescence Ex485/Em525 | inhibition, %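 (compounds tested at 10 µM final in the well)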 | 65,000 compounds, 0.1% hits; in the data active = inhibition above about 50%
Target sequence (P30305 whole entry, looked up, the tested form may be a part): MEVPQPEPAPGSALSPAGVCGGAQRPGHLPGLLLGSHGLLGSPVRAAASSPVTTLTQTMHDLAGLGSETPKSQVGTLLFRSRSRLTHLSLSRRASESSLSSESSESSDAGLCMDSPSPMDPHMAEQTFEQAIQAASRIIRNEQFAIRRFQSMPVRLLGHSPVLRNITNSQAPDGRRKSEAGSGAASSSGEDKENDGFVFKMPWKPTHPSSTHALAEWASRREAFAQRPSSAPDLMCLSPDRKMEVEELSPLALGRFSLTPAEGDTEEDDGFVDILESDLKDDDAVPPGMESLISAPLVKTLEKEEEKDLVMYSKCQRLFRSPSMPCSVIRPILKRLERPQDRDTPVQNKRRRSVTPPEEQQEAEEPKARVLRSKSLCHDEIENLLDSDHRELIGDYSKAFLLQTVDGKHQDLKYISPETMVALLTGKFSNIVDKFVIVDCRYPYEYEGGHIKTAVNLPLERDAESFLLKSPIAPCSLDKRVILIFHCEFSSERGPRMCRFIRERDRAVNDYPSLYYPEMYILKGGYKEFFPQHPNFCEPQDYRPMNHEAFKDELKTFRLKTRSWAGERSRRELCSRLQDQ
DUSP1 inh: MKP-1 phosphatase inhibitors, primary screen, biochemical, in vitro. Dual specificity protein phosphatase 1 (Homo sapiens), P28562. recombinant MKP-1, OMFP hydrolysis fluorescence. inhibition, %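 (compounds tested at a single concentration somewhere between 10 and 100 µM)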. 65,000 compounds, 0.15% hits. AID 374, 2006;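 active = inhibition above about 50%, limit read from the data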;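 note: 0% = DMSO max control wells and 100% = wells with enzyme stopped by NaOH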
SK-BR-3 tox 24h: SK-BR-3 proliferation inhibitors, primary screen, cell-based, human, 24 h; SK-BR-3 viability, CellTiter-Glo ATP luminescence; hits give low values; viability, % at 10 µM; 41,000 compounds, 0.47% hits;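 active = viability at or below the median of all test compounds minus 3 SD, in both replicates if run twice, cut at about 45% in these data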;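 note: 100% = median untreated cell wells and 0% = median positive control drug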
* = called active by the depositor; nt = no result given; ! = repeats disagree. Shown are actives, neighbours in structure and some others; about 1% of the full set was active somewhere.

SMILES	Hsp90 block	ROCK2 blocker	PKA kinase inh	Cdc25B block	DUSP1 inh	SK-BR-3 tox 24h
N#Cc1cccc(NC(=O)NCCc2c[nH]c3ccccc23)c1	-2.1	21.6*	8.2	-13.3	2.6	nt
CSc1nc(SC)c2c3c(oc2n1)COC(C)(C)C3	-2.9	5.3	11.0	3.3	14.4	89.9
COc1ccc(NC(=O)C(F)(OC)C(F)(F)F)c(OC)c1 (stereo unspecified)	0.4	2.2	6.8	-1.0	8.7	41.4*
O=C(NCCN1CCCC1)c1ccc2c(c1)N(Cc1ccc(F)cc1)C(=O)c1ccccc1S2=O (stereo unspecified)	-2.8	4.0	3.1	-6.5	-19.5	nt
CCCn1nnc(NC(=O)c2cc(Br)cc(Br)c2OC)n1	1.0	5.2	4.8	-13.5	50.3*	89.5
N#CCSc1nc2c(cc1C#N)CCCCCC2	-3.4	10.3	4.5	-23.3	-1.4	118.5
COC(=O)c1cccc(CSc2nnc(-c3ccco3)n2-c2ccccc2)c1	-4.7	2.9	3.0	-14.1	-32.3	35.5*
COc1cccc(-c2nnc(SCC(=O)N(C(C)C)C(C)C)o2)c1	-1.8	-0.5	5.6	1.5	-16.3	83.7
CCOC(=O)C1C(=O)N(C(=O)c2ccc(OC)cc2)CC1c1ccccc1 (stereo unspecified)	1.9	2.3	-0.2	-18.5	7.6	nt
N#Cc1cc2c(nc1SCc1ccncc1)CCC2	-4.4	57.5*	-0.4	-2.4	0.3	96.7
CCNc1nc(NC(C)C)nc(NS(=O)(=O)c2ccc(Cl)cc2)n1	-2.0	-4.1	-4.3	-0.6	-30.6	42.4*
COc1ccc(Cn2nnnc2C(c2cc3cccc(C)c3[nH]c2=O)N2CCOCC2)cc1 (stereo unspecified)	-0.6	-0.2	-0.9	51.9*	7.2	102.2
CC(C)NC[C@H](O)c1ccc(O)c(O)c1	31.6	nt	nt	nt	nt	nt
O=C(Nc1ccccc1)c1cccnc1N1CCOCC1	1.5	3.8	9.7	53.2*	0.5	nt
Cc1ccc(-c2noc(C3CCCN(C(=O)c4c(F)cccc4F)C3)n2)cc1 (stereo unspecified)	-3.5	-1.3	-2.6	-0.5	5.7	28.1*
Cc1cccc(NC(=O)c2sc3nc(-c4ccccc4)cn3c2C)n1	-5.3	2.4	5.7	-26.6	25.8	nt
CCC(C)NCCNc1cc(OC)cc2cccnc12 (stereo unspecified)	127.4*	nt	nt	nt	nt	nt
CN(C)c1ccc(-c2nnc(-c3ccc(S(=O)(=O)C(F)F)cc3)o2)cc1	4.1	3.2	9.3	12.3	14.0	107.3
CC(=O)Nc1ccc(S(=O)(=O)n2cnc3cc(C)c(C)cc32)cc1	-4.6	6.7	8.5	-3.6	35.2	66.1
O=S(=O)(Cc1ccc(Cl)cc1)Nc1ccc2c(c1)OCO2	56.3*	7.7	7.8	-1.7	-3.4	82.4
CCCCCOC(=O)Cn1c(N2CCOCC2)nc2c1c(=O)[nH]c(=O)n2C	-1.4	-7.5	4.3	-4.5	6.9	77.0
CC(C)N=c1cc2n(-c3ccc(Cl)cc3)c3ccccc3nc-2cc1Nc1ccc(Cl)cc1	98.5*	3.5	0.6	-5.2	-11.9	92.9
COc1cc(NCCN(CC(C)C)CC(C)C)c2ncccc2c1	22.2	nt	nt	nt	nt	nt
C=CCn1c(=O)/c(=C/c2cc(OC)c(OC)c(OC)c2)s/c1=C(/C#N)c1nc2ccccc2n1C	nt	nt	-0.7	-22.3	16.4	39.7*
CCOC(=O)c1sc2nc(NC(=O)COc3ccccc3)sc2c1C	-2.9	5.3	3.8	4.7	5.0	nt
SMILES	Hsp90 block	ROCK2 blocker	PKA kinase inh	Cdc25B block	DUSP1 inh	SK-BR-3 tox 24h
Oc1ccc(C=Nc2ccc3ncccc3c2)c(O)c1	76.0*	10.8	6.0	4.3	9.2	93.0
Nc1nonc1-c1nc2ccccc2[nH]1	-4.3	60.8*	18.8	5.7	-6.2	85.6
Cc1cccc(C)c1NC(=O)CSc1nnc(-c2ccncc2)n1Cc1ccco1	-8.7	-0.2	12.4	6.4	-3.3	90.5
COc1cccc(OC)c1OCCCc1c(C)n[nH]c1C	-0.8	4.3	7.4	12.5	-9.1	141.3
Nc1nnc(CCN2C(=O)CSC2=O)s1	1.0	1.9	12.8	-2.2	-3.7	39.9*
Cc1cc(NS(=O)(=O)Cc2ccccc2)cc(C)c1OCC(=O)N1CCOCC1	-2.4	5.0	3.1	-0.3	-8.5	107.1
Cc1[nH]c2ccc(Br)cc2c(=O)c1CN1CCCCC1	2.1	-1.8	1.4	4.8	28.7	67.2
COc1ccc(-c2cn3c(C)c(C(=O)Nc4cccc(C)n4)sc3n2)cc1	-3.7	0.9	2.1	-13.0	51.1*	nt
COc1ccccc1C(=O)Nc1ncc2c(n1)CC(c1ccco1)CC2=O (stereo unspecified)	4.9	4.5	4.9	-4.4	-15.6	90.5
CCOC(=O)N1CCN(S(=O)(=O)c2ccc3[nH]cc(C(=O)O)c(=O)c3c2)CC1	-1.6	3.0	10.9	-1.9	3.0	74.7
CC(NC(=O)c1ccc2c(c1)OCO2)C1CCCO1 (stereo unspecified)	nt	-4.8	-6.3	-16.1	56.0*	64.8
COc1nc(OC/C(N)=N/O)nc(N2CCOCC2)n1	0.1	3.4	6.2	65.5*	-10.9	79.5
CCCC(=O)Nc1nnc(-c2cccc(OCC)c2)s1	-3.6	-1.8	-5.2	4.7	26.2	105.5
CCOc1ccc(NC(=O)N(C2CCCCC2)C2CCN(C(C)=O)CC2)cc1	-3.6	6.1	8.0	63.8*	1.7	nt
Nc1nonc1N1CCCCC1	71.8*	-0.7	4.2	3.4	-17.4	92.3
Cc1ccccc1NC(=O)Cn1c(C)nc2ccc(NC(=O)C3CC3)cc2c1=O	-6.2	18.9*	9.5	-3.0	1.3	93.9
CCNc1c2c3c(cccc3n(C)c1=O)C(=O)c1ccccc1-2	19.6	-1.7	-6.2	-3.8	14.0	nt
Oc1ccc(-c2onc(C(F)(F)F)c2-c2cscn2)c(O)c1	64.6*	-0.4	-2.6	-18.1	16.9	nt
O=C(COC(=O)c1ccccn1)Nc1ccccc1Cl	-2.9	-1.7	-2.4	25.4	22.3	nt
CN(C)c1ccc(-c2ccncc2)cc1	1.4	19.3*	8.3	1.8	8.1	nt
OC(COc1ccc2ccccc2c1Br)Cn1ccnc1 (stereo unspecified)	-3.0	4.5	9.2	-15.9	7.0	84.7
c1coc(CNc2ncnc3sc4c(c23)CCCCC4)c1	-4.0	18.5*	9.0	-10.4	1.3	nt
Cc1ccc(NC(=O)COC(=O)c2ccc3c(c2)NC(=O)C2CCCN32)cc1C (stereo unspecified)	-6.9	5.9	6.1	6.7	54.1*	nt
Cc1cc(C)n(-c2nc3ccccc3c(=O)n2OCc2ccc(F)cc2)n1	1.8	1.9	12.0	-8.2	-31.0	40.4*
Cc1cccc(C(=O)OCc2cc3ccccc3[nH]c2=O)c1	-2.4	0.8	-0.7	3.6	-20.4	104.0
O=C(O)C1CCCCC1C(=O)Nc1ccc2c(c1)CCC2 (stereo unspecified)	-3.0	-0.5	-2.8	3.3	9.2	102.1
O=C(O)C1CC(c2cccc(Br)c2)=NO1 (stereo unspecified)	2.2	0.4	-2.8	1.0	2.9	96.6

Compound activity as filed in PubChem.
